This passage reports growth results from PubChem BioAssay (NCI).

This is part of a sample that, as a whole, favours compounds with a hit. Of some 83,000 tested, about 20% had one in any assay.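 Method: cells in 96-well plates; compound added at one concentration; 48 h incubation; percent growth measured; values under 10 scored active.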 Unmarked numbers belong to inactive results. The source made the active and inactive calls.

The assay concerns MDA-MB-435 melanoma. Briefly: NCI-60 one-dose screen, 48 h (100 = growth as untreated, 0 = no growth, -100 = all killed). Conditions: 10 µM.
As for `CCCOCC(O)CNCCN` (stereo not drawn), the growth was 98.5%.
Turning to `CCCC(C)c1ccc(OCCCCCCN2CCNCC2)cc1` (stereo not drawn), the growth was 28.9%.
The result for `Nc1cc(O)cc(O)c1` reads 106%; that for `Cc1cc(C(C)(C)CC(C)(C)C)ccc1OCCOCC[N+](C)(C)Cc1ccccc1`, -87% (active); that for `CC(C)c1[nH]nc2c(NCc3ccc(-c4ccccn4)cc3)nc(SCCN)nc12`, -39.6% (active).
Consider `CC(=O)c1c(O)cc2c3c1OC(C)(C)C1CCC(C)(CC31)O2` (stereo not drawn), for which the growth was 104%.
Turning to `CN(C)CCCN1c2ccccc2Sc2ccc(C(F)(F)F)cc21`, the growth was -39.3% (active).
The same measure for `CNC(=O)c1cc(Oc2ccc(NC(=O)Nc3ccc(Cl)c(OC4CCCCC4)c3)c(F)c2)ccn1`: 45.3%; for `O=C(Nc1cccc(F)c1)Nc1cccc(Cl)c1`: 89.9%.
The result for `CCN(CC)CC(O)CNc1ccnc2cc(Cl)c(Cl)cc12` (stereo not drawn) reads 96.8%; that for `CCCCCCOc1ccc(/C=C/C(=O)c2ccc(B(O)O)cc2)cc1`, 77.1%; that for `CC1(C)CC(OCCCC[P+](c2ccccc2)(c2ccccc2)c2ccccc2)CC(C)(C)N1O`, -57.9% (active).
For the compound `Fc1cc(-c2ncc(-c3cc(F)c(F)c(F)c3)c(NC3CCCCCC3)n2)cc(F)c1F`, the growth is 96.8%.
The same measure for `COc1c(C)c(C)c(OC)c2c1[nH]c(=O)c1c3cccnc3cn21`: 110%.
For `CC1(C)CCc2cc(-c3ccn(S(=O)(=O)c4ccc(Cl)cc4)n3)ccc2O1`, the growth was 85.8%.
For `O=C(NC1CCCC1)c1ccc(N2CCC(NCc3cccc(C(F)(F)F)c3)CC2)cc1`, the growth is 105%.
The same measure for `CC1=CC2OC34COC3CC(OC(=O)C(F)(F)F)C4(C)C2(C)CC1` (stereo not drawn): 101%.
The result for `CCCCOCCOCCOCc1cc2c(cc1Br)OCO2` reads 108%; that for `CCCCCCCCCCN=C(c1ccc(N(C)C)cc1)c1ccc(N(C)C)cc1`, -14.2% (active).
The same measure for `COc1cccc2c1C(=O)c1c(O)c3c(c(O)c1C2=O)C[C@@](O)(C(=O)COC(=O)c1cccnc1)C[C@@H]3OC1CC(N)C(O)C(C)O1` (stereo partly drawn): -87.5% (active); for `COc1ccc(/C(=C/c2cc(OC)c(OC)cc2[N+](=O)[O-])C(=O)O)cc1`: 116%.
Consider `Nc1ccccc1NC(=O)CCCCCCC(=O)Nc1ccc2c(c1)/C(=C/c1ccc[nH]1)C(=O)N2`, for which the growth was 37.8%.
The same measure for `CCOC(=O)c1c(C)n(-c2ccc(Cl)cc2)c2ccc(OC(=O)/C=C/c3ccccc3)cc12`: 9.43% (active).
Turning to `Cc1nnc2c3nnc(-c4ccc(Cl)cc4)n3c3ccccc3n12`, the growth is 94.9%.
As to `CCOc1ccc2c(c1)CC[C@@H]1[C@@H]2CC[C@]2(C)[C@@H](O)[C@@H](O)C[C@@H]12`, the growth was 90.2%.
In the case of `COC(=O)[C@]12CC[C@@H](C)[C@H](C)[C@@H]1C1=CC[C@@H]3[C@@]4(C)CC(=O)[C@H](O)[C@@](C)(CO)[C@@H]4C(=O)C[C@@]3(C)[C@]1(C)CC2`, the growth was 11.4%.
The result for `CCCCn1c(=O)[nH]c2c(c1=O)C(c1ccc(Cl)cc1)c1c([nH]c(=O)n(CCCC)c1=O)N2` reads 103%; that for `CCC(CCNc1cc(OC)cc2cccnc12)CN1C(=O)c2ccccc2C1=O` (stereo not drawn), 107%; that for `COc1ccc(C(=O)c2sc3nc(-c4cccs4)ccc3c2N)cc1OC`, 5.62% (active).
The result for `O=C/C=C/c1ccc([N+](=O)[O-])cc1Cl` reads 95.9%.
For `C/C(=N\NC(=O)c1sc(=S)n(C)c1N)c1cc2ccccc2o1`, the growth was 41%.
The same measure for `Cc1ccc(-c2cc(C(=O)Nc3ccc(S(=O)(=O)N4CCCCC4)cc3)[nH]n2)c(O)c1`: 61.3%.
In the case of `CC(=O)OC1Oc2ccccc2-c2oc(=O)c(-c3ccc(F)cc3)cc21` (stereo not drawn), the growth was 51.5%.
Consider `COc1ccc(Nc2nc(NCc3ccccc3)c3ccccc3n2)cc1`, for which the growth was 84.2%.
The result for `CCOC(=O)c1c(O)c2cc(-c3ccccc3)nc(OCC)c2c(=O)n1C` reads 90.1%; that for `COc1ccc(-c2nnc(SCC(=O)c3ccccc3)o2)cc1`, 101%; that for `CC(=O)Oc1c(C)c(C)c2c(c1C)CCC(C)(CC(=O)OCCCCCCCCCCC[P+](c1ccccc1)(c1ccccc1)c1ccccc1)O2` (stereo not drawn), -89.2% (active).
The same measure for `Cc1ccccc1[P+](Cc1ccccc1)(c1ccccc1)c1ccccc1`: 1% (active).
